Inconclusive results are not listed. A call without a number means that no potency is given here. A number with no mark means an inactive call. Activity calls are given as the source filed them. Unless noted, calls come from the whole dose curve; as a rule, active = well fitted curve in the direction sought with a large enough effect; inconclusive = small, poorly fitted or top-dose-only effect, or another doubt; inactive = no such curve, though single readings can be large; an effect the other way counts as inactive or inconclusive.
Experiments:
[1] = target: Voltage-gated inwardly rectifying potassium channel KCNH2 (Homo sapiens) (UniProt Q12809); test: qHTS Assay for Small Molecule Inhibitors of the Human hERG Channel Activity (AID 588834);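 note: lower thallium flux fluorescence means stronger hERG block; nearly all actives have a fitted effect of over 50% in size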; note: potency is the fitted concentration of half-maximal effect
Chain of Voltage-gated inwardly rectifying potassium channel KCNH2 (Homo sapiens) (Q12809 whole entry, looked up): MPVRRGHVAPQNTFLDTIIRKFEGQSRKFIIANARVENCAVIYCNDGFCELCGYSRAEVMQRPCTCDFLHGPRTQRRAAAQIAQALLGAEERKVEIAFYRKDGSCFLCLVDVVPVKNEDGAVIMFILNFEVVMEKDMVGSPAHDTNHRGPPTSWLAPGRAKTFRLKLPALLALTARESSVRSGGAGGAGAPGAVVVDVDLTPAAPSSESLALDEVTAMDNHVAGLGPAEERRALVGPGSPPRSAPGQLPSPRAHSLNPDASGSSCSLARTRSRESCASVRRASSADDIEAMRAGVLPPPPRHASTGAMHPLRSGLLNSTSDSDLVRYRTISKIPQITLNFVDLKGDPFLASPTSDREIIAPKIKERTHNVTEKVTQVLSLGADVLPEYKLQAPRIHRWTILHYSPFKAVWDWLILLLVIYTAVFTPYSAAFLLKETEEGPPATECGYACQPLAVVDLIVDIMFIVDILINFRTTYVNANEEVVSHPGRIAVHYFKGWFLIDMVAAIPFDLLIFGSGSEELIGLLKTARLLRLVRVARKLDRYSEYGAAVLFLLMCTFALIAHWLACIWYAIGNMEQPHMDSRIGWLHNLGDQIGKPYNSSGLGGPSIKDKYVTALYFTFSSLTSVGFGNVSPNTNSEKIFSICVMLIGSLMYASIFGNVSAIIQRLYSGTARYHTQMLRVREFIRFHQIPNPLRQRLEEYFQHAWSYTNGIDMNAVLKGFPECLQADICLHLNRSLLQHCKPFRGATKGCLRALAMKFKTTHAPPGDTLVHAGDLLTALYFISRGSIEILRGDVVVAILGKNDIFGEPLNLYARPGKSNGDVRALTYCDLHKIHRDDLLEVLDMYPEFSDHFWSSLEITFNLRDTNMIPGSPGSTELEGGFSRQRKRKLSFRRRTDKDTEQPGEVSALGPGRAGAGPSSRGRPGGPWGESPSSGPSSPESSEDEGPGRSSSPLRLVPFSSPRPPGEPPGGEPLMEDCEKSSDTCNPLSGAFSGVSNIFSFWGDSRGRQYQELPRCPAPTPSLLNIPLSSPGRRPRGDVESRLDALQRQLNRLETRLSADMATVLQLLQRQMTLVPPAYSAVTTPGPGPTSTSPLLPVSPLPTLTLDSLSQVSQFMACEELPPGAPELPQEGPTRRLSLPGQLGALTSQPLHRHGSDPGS
How it was run: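 hERG block measured as reduced thallium-dye (FluxOR) fluorescence after stimulation buffer addition, read over 2 min. Cells were hERG-BacMam-transduced U2OS exposed to compound ~10 min […]; concentration-response fitted with Hill equation for AC50.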

[2] = target: Luciferin 4-monooxygenase (Photinus pyralis) (UniProt P08659); test: Biochemical firefly luciferase enzyme assay for NPC (AID 624030);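 note: purified P. pyralis luciferase at 10 nM with luciferin and ATP substrate; nearly all actives have a fitted effect of over 70% in size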
Chain of Luciferin 4-monooxygenase (Photinus pyralis) (P08659 whole entry, looked up): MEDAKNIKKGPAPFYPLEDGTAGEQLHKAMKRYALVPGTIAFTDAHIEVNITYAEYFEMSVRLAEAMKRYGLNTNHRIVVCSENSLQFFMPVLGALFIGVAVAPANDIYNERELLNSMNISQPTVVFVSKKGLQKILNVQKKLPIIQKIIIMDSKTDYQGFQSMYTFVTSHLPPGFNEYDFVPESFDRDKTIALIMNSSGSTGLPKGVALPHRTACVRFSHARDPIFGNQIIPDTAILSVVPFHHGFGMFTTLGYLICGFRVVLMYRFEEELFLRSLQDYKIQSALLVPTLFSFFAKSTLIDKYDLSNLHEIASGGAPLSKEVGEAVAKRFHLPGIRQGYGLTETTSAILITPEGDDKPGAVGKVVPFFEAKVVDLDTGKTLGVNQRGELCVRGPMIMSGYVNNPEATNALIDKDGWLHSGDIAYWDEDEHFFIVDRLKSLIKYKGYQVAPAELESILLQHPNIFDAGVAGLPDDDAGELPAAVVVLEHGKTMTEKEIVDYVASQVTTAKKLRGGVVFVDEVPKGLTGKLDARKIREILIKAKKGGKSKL
How it was run: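 Direct inhibition of firefly luciferase enzyme (10 nM final, 50 mM Tris Acetate) assessed by luminescence within 5 minutes. Percent activity scaled between DMSO and PTC124 positive control, with concentration-effect curves classified by fit quality and response.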

[3] = S16 Schwann cell viability assay (CellTiter-Glo assay) (AID 624031);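 note: native untransfected S16 rat Schwann cells; cellular ATP luminescence as a viability measure; nearly all actives have a fitted effect of over 70% in size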
How it was run: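 Cells were seeded at 500-750 per well in phenol red-free DMEM with 10% FBS and left overnight. Compounds or DMSO were pinned in, incubation ran 24 h at 37 °C/5% CO2, then CellTiter-Glo reagent was added and luminescence measured.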

[4] = S16 Schwann cell PMP22 intronic element firefly luciferase assay (AID 624032); note: nearly all actives have a fitted effect of over 30% in size; note: potency is the fitted concentration of half-maximal effect
How it was run: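 Luciferase reporter of PMP22 intronic-element expression in stably transfected S16 rat Schwann cells, read by ONE-Glo luminescence after 24 h compound exposure at 37 C. Activity scaled between DMSO (0%) and positive-control PTC124; concentration-effect curves quality-classified.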

[5] = S16 Schwann cell PMP22 intronic element beta-lactamase assay (AID 624044; calls by dose curve; note: nearly all actives have a fitted effect of over 15% in size); details: S16 rat Schwann cells, PMP22 element beta-lactamase FRET, 24 h; ratio activity, negative = inhibition: at 38.3 µM (top of the series) unless noted
How it was run: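 Beta-lactamase reporter under a PMP22 intronic regulatory element in stable S16 rat Schwann cells; 24 h compound exposure. 460 nm blue signal normalized between DMSO (0%) and potassium clavulanate, with 535 nm FRET tracking viability; curves classed by r2 and response.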

Structure (SMILES)	Potency [1]	Potency [2]	Potency [3]	Potency [4]	ratio activity, negative = inhibition [5]
[O]=[Bi][O]C(=O)[O][Bi]=[O]	inactive	inactive	inactive	inactive	-4.42%
FCOC(C(F)(F)F)C(F)(F)F	inactive	inactive	inactive	inactive	–
FC(F)(F)C(F)(F)C(F)(F)C(F)(F)C(F)(F)F	inactive	inactive	inactive	inactive	0%
CO[C@H]1C[C@@H]2CC[C@@H](C)[C@@](O)(O2)C(=O)C(=O)N2CCCC[C@H]2C(=O)O[C@H]([C@H](C)C[C@@H]2CC[C@@H](OC(=O)C(C)(CO)CO)[C@H](OC)C2)CC(=O)[C@H](C)/C=C(\C)[C@@H](O)[C@@H](OC)C(=O)[C@H](C)C[C@H](C)/C=C/C=C/C=C/1C	inactive	inactive	inactive	inactive	-3.79%
CC(=O)Oc1cc(C(F)(F)F)ccc1C(=O)O	inactive	inactive	inactive	inactive	-5.78% [at 17.1 µM]
COc1ccc(/C=C/C(=O)O)cc1	inactive	inactive	inactive	inactive	1.76%
CC/C(=C(/CC)c1ccc(OP(=O)(O)O)cc1)c1ccc(OP(=O)(O)O)cc1	inactive	inactive	inactive	inactive	2.34%
CN1CCc2c(c3ccccc3n2Cc2ccccc2)C1	5.01 µM (active)	inactive	inactive	inactive	-4.6% [at 17.1 µM]
Cc1cccc(C)c1NC(=O)NC1=CCCN1C	inactive	inactive	inactive	inactive	3.11%
CNC(=O)C[C@@H](N)C(=O)N[C@@H](C(=O)N[C@@H]1C(=O)N2[C@@H]1SC(C)(C)[C@@H]2C(=O)O)c1ccc(O)cc1	inactive	inactive	inactive	inactive	-2.79%
O=C(CCCN1CCC(C(=O)c2ccc(F)cc2)CC1)c1ccc(F)cc1	0.0891 µM (active)	inactive	inactive	inactive	-12.9%
CCN(CC)CCOC(=O)c1cccnc1	inactive	inactive	inactive	inactive	2.66%
CC12CCC(C1)C(C)(C)C2=O (centres undefined)	inactive	inactive	inactive	inactive	1.35%
C=Cc1ccc(S(=O)(=O)O)cc1	inactive	inactive	inactive	inactive	-7.16%
CCCC(CCC)C(=O)OC1C[C@H]2CC[C@@H](C1)[N+]2(C)C (some centres undefined)	inactive	inactive	inactive	inactive	6.3%
O=C(NNCNNC(=O)c1ccncc1)c1ccncc1	inactive	inactive	inactive	inactive	-2.76%
CC(/C=C/C=C(\C)C(=O)O[C@@H]1O[C@H](CO[C@@H]2O[C@H](CO)[C@@H](O)[C@H](O)[C@H]2O)[C@@H](O)[C@H](O)[C@H]1O)=C\C=C\C=C(C)\C=C\C=C(/C)C(=O)O[C@@H]1O[C@H](CO[C@@H]2O[C@H](CO)[C@@H](O)[C@H](O)[C@H]2O)[C@@H](O)[C@H](O)[C@H]1O	inactive	inactive	inactive	inactive	3.54%
O=C(CCCN1CCN2CCCC2C1)c1ccc(F)cc1 (centres undefined)	inactive	inactive	inactive	inactive	-6.15%
O=C(NNCS(=O)(=O)O)c1ccncc1	inactive	inactive	inactive	inactive	-19.9% (active)
Cn1c(=O)c2c(ncn2CCOC(=O)C(C)(C)Oc2ccc(Cl)cc2)n(C)c1=O	inactive	inactive	inactive	32.2 µM (active)	-5.21%
O=C(O)/C=C/C(=O)Nc1ccc(S(=O)(=O)Nc2nccs2)cc1	inactive	inactive	inactive	inactive	1.33%
C=CCCCCCCCCC(=O)OC	inactive	inactive	inactive	inactive	-14.3%
CCN(CC)C(=O)c1cccnc1	inactive	inactive	inactive	inactive	2.08%
NC(N)=NCC1COc2ccccc2O1 (centres undefined)	inactive	inactive	inactive	inactive	2.65%
Cc1cc(=O)c(C(=O)N[C@@H](C(=O)N[C@@H]2C(=O)N3C(C(=O)O)=C(CSc4nnnn4C)CS[C@H]23)c2ccc(O)cc2)c[nH]1	inactive	inactive	inactive	inactive	0.254%

Source: PubChem BioAssay (NCATS)
